About 2,100 (0.62%) of roughly 340,000 compounds were called active.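 How the source made its calls: active means first-screen hits whose inhibition reached a set limit at any dose in the follow-up dose series; inconclusive means inhibition above the set first-screen limit but never retested; inactive means the rest.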 A selection follows. Results with a measured potency or affinity are listed apart.
Each compound was assayed against Rac GTPase-activating protein 1 (Homo sapiens) (UniProt Q9H0H5) (assay: blockers of MgcRacGAP-driven Rac1 GTP hydrolysis – biochemical, ADP Hunter fluorescence, primary and confirmatory, confirmation (AID 624330;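 further: fluorescence reports GDP produced by GAP-driven GTP hydrolysis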)). Conditions: MgcRacGAP-stimulated Rac1 GTP hydrolysis, at 30 µM, active compounds read high, GST-tagged Rac1 F28L mutant substrate.
Chain of Rac GTPase-activating protein 1 (Homo sapiens) (Q9H0H5 whole entry, looked up): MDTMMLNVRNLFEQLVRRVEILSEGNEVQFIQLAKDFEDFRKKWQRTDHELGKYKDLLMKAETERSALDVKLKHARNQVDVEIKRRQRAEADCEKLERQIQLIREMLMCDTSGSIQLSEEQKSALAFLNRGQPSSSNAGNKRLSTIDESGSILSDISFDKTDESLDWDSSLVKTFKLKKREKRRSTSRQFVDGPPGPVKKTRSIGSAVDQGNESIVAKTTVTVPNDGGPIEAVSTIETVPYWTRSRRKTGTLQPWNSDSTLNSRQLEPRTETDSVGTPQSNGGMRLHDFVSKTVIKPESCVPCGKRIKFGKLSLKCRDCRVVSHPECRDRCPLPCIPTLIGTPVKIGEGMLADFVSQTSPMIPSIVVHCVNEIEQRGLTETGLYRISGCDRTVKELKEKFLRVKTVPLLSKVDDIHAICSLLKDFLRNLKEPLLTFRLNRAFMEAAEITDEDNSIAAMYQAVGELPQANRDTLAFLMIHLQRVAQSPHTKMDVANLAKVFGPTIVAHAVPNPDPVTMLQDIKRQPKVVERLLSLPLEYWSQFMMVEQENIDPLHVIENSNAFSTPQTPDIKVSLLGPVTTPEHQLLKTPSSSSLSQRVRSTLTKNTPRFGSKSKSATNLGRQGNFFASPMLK

inhibition, inactive:
COCCOC1CCN(C(=O)C2CCC(=O)N(CCc3ccccc3)C2)CC1 (stereo not drawn) 9.57%
CCC(=O)c1ccc(CCCCCC(=O)O)s1 3.88%
O=C(O)/C=C/C(=O)Nc1ccccc1SC(F)(F)F -1%
COc1ccc([N+](=O)[O-])cc1N(CC(=O)NCCCOC(C)C)S(C)(=O)=O 7.79%
Cc1ccc(C)c(NC(=O)C2CCCN(c3cnccn3)C2)c1 (stereo not drawn) 14.2%
C/C(=N\NC(=O)c1cccc(N/N=C(\C)c2ccccc2)c1)c1ccccc1 0.42%
C/C(=N\NC(=O)c1cc(O)ccc1O)c1cccc(NC(=O)c2cccc(Cl)c2)c1 25.5%
O=C(CCC1CCCN(C(=O)c2cncs2)C1)NCc1ccc(F)c(F)c1 (stereo not drawn) 4.71%
CC(C)Sc1nc2ccsc2c(=O)[nH]1 8.22%
O=C(CC1CCCC1)Nc1ccc(Cl)c(S(=O)(=O)N2CCOCC2)c1 1.97%
Cc1ccnc(NC(=S)NC(=O)/C=C/c2ccc(Cl)cc2)c1 3.91%
CN(C)CCCn1c(SCc2c(Cl)cccc2Cl)nnc1-c1ccncc1 25.2%
CCOCCCn1c(SCc2ccccc2)nnc1-c1ccncc1 7.47%
Cc1cc(C)cc(NC(=O)c2cc3c(=O)n4ccccc4nc3s2)c1 7.35%
CC(C)(C)NC(=O)COC(=O)c1ccc(Cl)nc1 2.54%
COc1ccc([C@H]2CN(c3ccccc3)C(=O)[C@@H]2CC(=O)Nc2ccccc2)cc1 9.26%
COc1ccc(NC(=O)C[C@H]2C(=O)N(c3ccc(Br)cc3)C[C@@H]2c2ccc(OC)cc2)cc1 15.9%
COc1ccc(-c2csc(N(CCCN(C)C)C(=O)c3cc(OC)c(OC)c(OC)c3)n2)cc1 4.15%
CC(C)(C)C(=O)N1CCN(c2ccc([N+](=O)[O-])cc2Cl)CC1 5.07%
O=[N+]([O-])c1ccc(N2CCN(c3ccccc3O)CC2)c(Cl)c1 -5.04%
O=[N+]([O-])c1ccc2c(c1)Cc1cc(F)ccc1-2 -1.78%
Nc1ccc2c(c1)Cc1cc([N+](=O)[O-])ccc1-2 14.4%
Brc1ccc(-c2noc(C3CCCCC3)n2)cc1 11.8%
Cc1cc(C)n(-c2cccc(Cl)c2C#N)n1 7.18%
CCOC(=O)c1c(C)c(C(=O)Nc2ccc(F)cc2)c(C)n1C 1.27%
CCOC(=O)c1sc(C)c2c1NC1(CCCCCC1)NC2=O 1.2%
COc1cc(OC)c(OC)cc1/C=N/NC(=O)c1cnccn1 9.21%
COc1ccc(/C=N/NC(=O)c2cccnc2)cc1O 28.2%
COc1cc(/C=N/NC(=O)c2cnccn2)cc(OC)c1OC 3.55%
COc1cccc(/C=N/NC(=O)c2cnccn2)c1 8.84%
CSc1ccccc1NC(=O)CN1CCN(c2ccccn2)CC1 6.87%
COc1ccc2nc(C)cc(N/N=C/c3ccc(F)cc3)c2c1 13.3%
COc1ccc2nc(C)cc(N/N=C/c3ccccc3)c2c1 19.7%
Cc1ccc2nc(C)cc(N/N=C/c3ccccc3O)c2c1 9.12%
COc1ccccc1/C=N/Nc1cc(C)nc2ccc(C)cc12 14.4%
COc1ccc(OC)c(S(=O)(=O)N2CCC3(CC2)CC(=O)c2ccccc2O3)c1 8.64%
O=C(Nc1ccc(C(=O)O)cc1)/C(=C\c1ccc2c(c1)OCO2)NC(=O)c1ccccc1 -1.61%
O=C(COC(=O)c1ccc([N+](=O)[O-])o1)Nc1ccc(N2CCOCC2)cc1 10.6%
C/C(=N\N(c1ccccc1)c1ccccc1)c1ccc(N)cc1 18.1%
O=C(O)c1ccc(N(c2ccccc2)c2ccccc2)cc1 6.47%
O=C(CSc1nc2ccc(NC(=O)CSc3nnnn3-c3ccccc3)cc2s1)Nc1ccccc1 2.46%
CN(C)c1ccc(C(=O)N2CCCC2)cc1 3.64%
CN(C)c1ccc(C(=O)NN2C(=O)c3ccccc3C2=O)cc1 8.64%
C[C@@H]1CN([C@@H](C)CO)C(=O)c2cc(Br)cnc2O[C@H]1CN(C)C(=O)c1ccc2c(c1)OCO2 13.5%
Cc1cccc(NC(=O)CCCN=C2NS(=O)(=O)c3ccccc32)c1C -1.68%
CCN(CC)c1ccc(C=N/C(C#N)=C(\N)C#N)cc1 6.79%
CN(c1ccccc1)c1ccc(/C=N/NC(=O)CC#N)cc1 10.3%
CCOc1ccc(/C=N/O)cc1 5.7%
CN(C)c1ccc(C=Nc2ccccc2)cc1 0.89%
Cc1ccc(N=Cc2ccc(N(C)C)cc2)cc1 3.33%
CCN(CC)c1ccc(/C=N/NC(=O)C(O)c2ccccc2)cc1 (stereo not drawn) 9.04%
NC(=S)N/N=C/c1ccccc1 11.7%
CCN(CC)c1ccc(/C=N/NC(=O)CC(C)C)cc1 5.15%
Cc1ccc(SCC(=O)n2nc(C)cc2C)cc1 3.7%
CSc1nc(NS(=O)(=O)c2ccc(F)cc2F)nn1C 6.35%
Cc1ccc(S(=O)(=O)N2CCN(C(=O)Cn3nc(C)c([N+](=O)[O-])c3C)CC2)cc1 6.68%
CC(C)Cn1c(N)c(C(=O)COC(=O)COc2cccc(C(F)(F)F)c2)c(=O)n(C)c1=O 6.32%
COC1CC(C)NC(=S)N1 (stereo not drawn) 12.9%
O=C(Cn1nnc2ccccc21)N/N=C/c1ccco1 10.9%
COc1ccc(NC(=O)c2ccc3c(c2)C(=O)N(CC2CCCO2)C3=O)cc1O (stereo not drawn) 0.29%
O=C(CSc1nnc(-c2ccco2)n1Cc1ccccc1)NCc1ccccc1 5.14%
O=C(CSc1nnc(-c2ccco2)n1Cc1ccccc1)c1ccccc1 13.1%
O=C(NN=Cc1ccc2c(c1)CCC2)c1ccccc1[N+](=O)[O-] 6.28%
